Reference: PubChem BioAssay (Tox21)
Records with an inconclusive call do not appear. The source holds several records for some structures; these can differ, active in one and inactive in another. Calls of active or inactive are those of the source. Unless noted, calls follow the shape of the dose curve; as a rule, active = well fitted curve in the direction sought with a large enough effect in the repeat runs; inconclusive = weak or mixed curves; inactive = no such curve, though single readings can be large; an effect the other way counts as inactive or inconclusive.

Assays:
[1] = qHTS assay for small molecule agonists of the p53 signaling pathway (AID 651631; calls by dose curve; also: nearly all actives have a fitted effect of over 15% in size)
Outline: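 HCT-116 cells carrying a stable p53 response element–beta-lactamase reporter were plated, rested 5 h at 37 °C, then exposed to compound in DMSO for 16 h at 37 °C; reporter activity was read as FRET substrate fluorescence after 2 h at room temperature.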

[2] = qHTS assay for small molecules that induce genotoxicity in human embryonic kidney cells expressing luciferase-tagged ATAD5 (AID 651632); also: nearly all actives have a fitted effect of over 15% in size
Outline: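 HEK293T cells carrying a luciferase reporter tagged to ATAD5 were exposed to compound or DMSO vehicle for 16 hr at 37C, 5% CO2. Amplite was added, and after 30 min at room temperature luciferase activity was read as a marker of ATAD5 induction.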

[3] = qHTS assay for small molecule agonists of the p53 signaling pathway - cell viability (AID 651633; calls by dose curve; also: series mostly up to about 83 µM; nearly all actives have a fitted effect of over 30% in size)
Outline: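 p53RE-bla cells, seeded at 4,000 per well and rested 5 h at 37 C/5% CO2, received compounds in DMSO for 16 h at 37 C. CellTiter-Glo was then added, and luminescence was read after 30 min at room temperature to gauge cytotoxicity.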

[4] = qHTS assay for small molecules that induce genotoxicity in human embryonic kidney cells expressing luciferase-tagged ATAD5 - cell viability (AID 651634; calls by dose curve; also: nearly all actives have a fitted effect of over 25% in size)
Outline: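 HEK293T cells expressing luciferase-tagged ATAD5 were exposed to compound or DMSO for 15.5 hr at 37C, 5% CO2. Viability was then read as live-cell protease activity by CellTiter-Fluor fluorescence after 30 min at 37C.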

[5] = qHTS assay for small molecule disruptors of the mitochondrial membrane potential (AID 720635); also: potency is read from the fitted curve at half-maximal effect
Outline: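 HepG2 cells (2,000/well) attached overnight at 37C, then took compound for 1 hr at 37C, 5% CO2. Mito-MPS dye was added for 30 min; fluorescence was read at 490/535 nm (monomers) and 540/590 nm (aggregates).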

[6] = qHTS assay to test for compound auto fluorescence at 590 nm (red) in HepG2 cells (AID 720674)
Outline: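 Compound auto-fluorescence is scored relative to Rose Bengal sodium, measured at 540/590 nm in live HepG2 cultures after 1 hr compound contact (37 C, 5% CO2).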

[7] = qHTS assay to test for compound auto fluorescence at 535 nm (green) in HepG2 cells (AID 720675)
[8] = qHTS assay to test for compound auto fluorescence at 460 nm (blue) in HEK293 cells (AID 720678)
Outline: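 HEK293, 2,000 cells/well, 10% dialyzed FBS; attach 4-5 hr 37C; pin compound or DMSO; o/n 37C/5% CO2; fluorescence 405/460 nm; triamterene-equivalent units.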

[9] = qHTS assay to test for compound auto fluorescence at 590 nm (red) in HEK293 cells (AID 720679)
Outline: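 Intensity at 540nm excitation and 590nm emission is reported as Rose Bengal sodium-equivalent autofluorescence. Measurements followed overnight exposure (37C, 5% CO2) of HEK293 cells, 2,000 per well, to 23 nL compound.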

[10] = qHTS assay to test for compound auto fluorescence at 535 nm (green) in HEK293 cells (AID 720680)
[11] = qHTS assay to test for compound auto fluorescence at 460 nm (blue) in HEK293 cell free culture (AID 720681)
Outline: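 Test compounds were pinned into cell-free culture medium (DMEM with 10% FBS) and fluorescence was read directly at Ex/Em 405/460 nm. Signals were expressed as fluorescence equivalents of triamterene, with DMSO vehicle as control.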

[12] = qHTS assay to test for compound auto fluorescence at 535 nm (green) in HEK293 cell free culture (AID 720682)
Outline: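 Read-out: 485/535 nm fluorescence intensity, calibrated against fluorescein. Medium only (DMEM + 10% FBS, no cells); test compound or DMSO vehicle added by pintool before plate reading.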

[13] = qHTS assay to test for compound auto fluorescence at 590 nm (red) in HEK293 cell free culture (AID 720683)
Outline: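 Tox21 10K library compounds were pinned into cell-free DMEM with 10% FBS and fluorescence was read at excitation 540 nm. Activity is expressed as Rose Bengal sodium equivalency.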

[14] = qHTS assay to test for compound auto fluorescence at 590 nm (red) in HepG2 cell free culture (AID 720684)
Outline: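 Measured in medium alone (MEM containing 10% FBS) following pintool addition of compound; emission at 590 nm with 540 nm excitation, referenced to Rose Bengal sodium.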

[15] = qHTS assay to test for compound auto fluorescence at 460 nm (blue) in HepG2 cell free culture (AID 720685)
Outline: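 Compound (23 nL) or DMSO pinned into cell-free MEM with 10% FBS; blue fluorescence read at 405/460 nm excitation/emission, expressed as auto-fluorescence equivalency to triamterene.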

[16] = qHTS assay to test for compound auto fluorescence at 535 nm (green) in HepG2 cell free culture (AID 720686)
[17] = qHTS assay to test for compound auto fluorescence at 460 nm (blue) in HepG2 cells (AID 720687)
Outline: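 Cells (2,000/well in MEM with 10% FBS) attached overnight at 37 C, then were exposed to compound or DMSO for 1 hr at 37 C, 5% CO2. Fluorescence read at Ex/Em 405/460 nm, expressed as triamterene-equivalent signal.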

[18] = molecular target: Glucocorticoid receptor (Homo sapiens) (UniProt P04150); test: qHTS assay to identify small molecule agonists of the glucocorticoid receptor (GR) signaling pathway (AID 720691; active = well fitted activation curve with a large enough effect in the signal ratio in the repeat runs, not every such curve was filed as active; the % refers to the signal ratio)
Sequence of Glucocorticoid receptor (Homo sapiens) (P04150 whole entry, looked up): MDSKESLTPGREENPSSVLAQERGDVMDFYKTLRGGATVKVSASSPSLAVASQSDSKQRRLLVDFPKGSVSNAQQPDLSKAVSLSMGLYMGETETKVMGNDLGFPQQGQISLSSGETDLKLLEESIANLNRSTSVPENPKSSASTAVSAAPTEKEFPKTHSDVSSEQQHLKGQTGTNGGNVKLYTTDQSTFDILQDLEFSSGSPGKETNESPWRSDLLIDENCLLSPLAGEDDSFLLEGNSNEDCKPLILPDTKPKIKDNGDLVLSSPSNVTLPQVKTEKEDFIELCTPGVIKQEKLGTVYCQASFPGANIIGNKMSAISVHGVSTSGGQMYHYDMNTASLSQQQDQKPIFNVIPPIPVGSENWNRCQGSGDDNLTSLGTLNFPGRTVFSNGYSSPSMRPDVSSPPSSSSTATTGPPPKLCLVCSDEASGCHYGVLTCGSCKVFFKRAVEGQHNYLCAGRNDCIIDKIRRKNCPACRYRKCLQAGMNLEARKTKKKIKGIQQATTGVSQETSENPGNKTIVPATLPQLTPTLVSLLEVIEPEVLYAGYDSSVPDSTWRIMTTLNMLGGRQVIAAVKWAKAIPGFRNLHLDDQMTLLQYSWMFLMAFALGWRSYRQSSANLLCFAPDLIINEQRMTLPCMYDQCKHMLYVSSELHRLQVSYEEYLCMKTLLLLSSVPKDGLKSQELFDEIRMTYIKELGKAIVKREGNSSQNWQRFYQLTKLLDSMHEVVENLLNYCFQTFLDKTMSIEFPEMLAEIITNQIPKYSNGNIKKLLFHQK
Outline: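 GR-bla HeLa cells (beta-lactamase reporter under glucocorticoid response element) were plated 4 h at 37 C/5% CO2, given compounds in DMSO, and incubated 18 h at 37 C. LiveBLAzer B/G FRET substrate was added for 2 h at room temperature, then fluorescence intensity read.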

[19] = molecular target: Glucocorticoid receptor (Homo sapiens) (UniProt P04150); test: qHTS assay to identify small molecule antagonists of the glucocorticoid receptor (GR) signaling pathway (AID 720692; active = well fitted inhibition curve with a large enough effect in the signal ratio in the repeat runs, not every such curve was filed as active; the % refers to the signal ratio)
Outline: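 GR-bla HeLa cells (beta-lactamase reporter under glucocorticoid response element) were pre-plated 4 h at 37 C, treated with compounds plus 5 nM dexamethasone (final) for 18 h, then read by LiveBLAzer B/G FRET fluorescence after 2 h.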

[20] = qHTS assay for small molecule disruptors of the mitochondrial membrane potential - cell viability (AID 720634; calls by dose curve;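 also: human HepG2 liver cancer cells; series mostly up to about 83 µM; nearly all actives have a fitted effect of over 20% in size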)
Outline: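 HepG2 cells seeded overnight at 37 C, then exposed to compound or DMSO for 1 hr at 37 C, 5% CO2. m-MPI dye added, then CellTiter-Glo for 30 min at room temperature; viability read as ATP luminescence.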

Measured: Potency

CCOCC(=O)O
inactive: [1] | [2] | [3] | [4] | [5] | [6] | [7] | [8] | [9] | [10] | [11] | [12] | [13] | [14] | [15] | [16] | [17] | [18] | [19]

CC(C)OC(=O)COc1ccc(Cl)cc1Cl
inactive: [1] | [2] | [3] | [4] | [5] | [6] | [8] | [9] | [11] | [12] | [13] | [14] | [15] | [16] | [17] | [18] | [19]

CN(C)c1ccc(Cc2ccc(N(C)C)cc2)cc1
inactive: [1] | [2] | [3] | [4] | [6] | [7] | [8] | [9] | [11] | [12] | [13] | [14] | [15] | [16] | [17] | [18] | [19]
54.7 µM (active) and inactive: [5]

CCOC(=O)c1ccc(N)cc1
inactive: [1] | [2] | [3] | [4] | [20] | [5] | [6] | [7] | [8] | [9] | [11] | [12] | [13] | [14] | [15] | [16] | [17] | [18] | [19]

O=C(O)c1ccccc1C(=O)O
inactive: [1] | [2] | [3] | [4] | [5] | [6] | [8] | [9] | [10] | [11] | [12] | [13] | [14] | [15] | [16] | [17] | [18] | [19]

CC(=O)Oc1ccc(C)cc1
inactive: [1] | [2] | [3] | [4] | [20] | [5] | [6] | [7] | [8] | [9] | [11] | [12] | [13] | [14] | [15] | [16] | [17] | [18] | [19]

CCNC(=S)NCC
inactive: [1] | [2] | [3] | [4] | [20] | [5] | [6] | [7] | [8] | [9] | [11] | [12] | [13] | [14] | [15] | [16] | [17]

CCCCCCCCCCCC(=O)OC
inactive: [1] | [2] | [3] | [4] | [20] | [5] | [6] | [7] | [8] | [9] | [10] | [11] | [12] | [13] | [14] | [15] | [16] | [17] | [18] | [19]

c1ccc(Oc2ccccc2)cc1
inactive: [1] | [2] | [3] | [4] | [20] | [5] | [6] | [7] | [8] | [9] | [11] | [12] | [13] | [14] | [15] | [16] | [17] | [18] | [19]

CCCCCCCCCCN
inactive: [1] | [2] | [3] | [4] | [20] | [5] | [6] | [7] | [8] | [9] | [10] | [11] | [12] | [13] | [14] | [15] | [16] | [17] | [18] | [19]

CCCCCCO
inactive: [1] | [2] | [3] | [4] | [20] | [5] | [6] | [7] | [8] | [9] | [10] | [11] | [12] | [13] | [14] | [15] | [16] | [17] | [18] | [19]

CC1(C)NC(=O)NC1=O
inactive: [1] | [2] | [3] | [4] | [20] | [5] | [6] | [8] | [9] | [10] | [11] | [12] | [13] | [14] | [15] | [16] | [17] | [18] | [19]

CNC(=S)N(C)C
inactive: [1] | [2] | [3] | [4] | [5] | [6] | [8] | [9] | [10] | [11] | [12] | [13] | [14] | [15] | [16] | [17] | [18] | [19]

C=CC(=O)OCCC(=O)O
inactive: [1] | [2] | [3] | [4] | [20] | [5] | [6] | [7] | [8] | [9] | [10] | [11] | [12] | [13] | [14] | [15] | [16] | [17] | [18]

COc1ccc(OC)cc1
inactive: [1] | [2] | [3] | [4] | [20] | [5] | [6] | [8] | [9] | [10] | [11] | [12] | [13] | [14] | [15] | [16] | [17] | [18] | [19]

CNC(=O)Oc1ccc2c(c1)[C@]1(C)CCN(C)[C@@H]1N2C
inactive: [1] | [2] | [3] | [4] | [20] | [6] | [7] | [8] | [9] | [10] | [11] | [12] | [13] | [14] | [15] | [16] | [17] | [18]
